Screening data as filed in PubChem.
PNC assembly inh: perinucleolar compartment assembly inhibition; actives 3.1% (n = 140,000); activity change (PNC), negative = inhibition, % at 10 µM; AID 2417; PC3M PTB-GFP, PNC prevalence imaging, 16 h; stronger effect = lower value;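 active means readout at or below -70, meaning at least 70% loss of cells showing the perinucleolar compartment, a nuclear body marking cancer cells; inconclusive means readout between -30 and a set limit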
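Read-out is percentage of cells bearing a perinucleolar compartment, from automated 20x imaging of fixed, Hoechst-stained PC3M PTB-GFP cells. Cells were seeded 4 h, then exposed 16 h to compound (23 nl of library stock) in duplicate plates.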
LMNA splice mod: modulators of lamin A splicing | Potency, µM (top dose mostly 46.1 µM), hits mostly inhibitors | HeLa LMNA splicing GFP/RFP minigene ratio, 48 h | actives 0.01% (n = 200,000); active means well fitted inhibition curve with a large enough effect in the signal ratio, with a control signal flat, not every such curve was filed as active; inconclusive means small, poorly fitted or top-dose-only effect, or effect the other way, or a change in a side signal; the % refers to the signal ratio
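Read-out is the ratio of GFP to DsRed2 object intensity, acquired by 488 nm laser-scanning cytometry on HeLa lamin A-EGFP minigene reporter cells. Compound incubation 48 hrs at 37 °C in Opti-MEM with 2% FBS; DMSO 0.5% final.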
12-hLO inh: inhibitors of human 12-lipoxygenase (ALOX12); P18054; purified 12-hLO, xylenol orange hydroperoxide absorbance; Potency, µM (doses to about 57.1 µM), hits mostly inhibitors; actives 0.12% (n = 150,000); AID 1452; active means well fitted inhibition curve with a large enough effect; inconclusive means small, poorly fitted or top-dose-only effect; further: nearly all actives have a fitted effect of over 55% in size
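Purified human 12hLO (150 nM final) was preincubated with compounds for 15 min at room temperature in 25 mM Hepes pH 7.0, 0.01% Triton X-100, then reacted with 40 uM arachidonic acid for 30 min. Hydroperoxide was detected with ferrous iron/xylenol orange.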
HPGD block: HPGD (human) dehydrogenase inhibition; actives 4.3% (n = 150,000); Potency, µM, actives largely listed as inhibitors; P15428; purified HPGD, NADH fluorescence kinetic, PGE2 substrate
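NADH formation kinetics: reaction with 30 uM PGE2 and 1 mM NAD+ (final), 20 nM enzyme, Tris-HCl pH 8 with Tween 20, after 15 min compound preincubation at room temperature. Fluorescence change, last versus first of five reads.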
ALDH1A1 block: ALDH1A1 (human) enzyme inhibition | actives 7.3% (n = 220,000) | Purified ALDH1A1, NADH fluorescence, propionaldehyde substrate | Potency, µM (top dose mostly 75.3 µM), actives largely listed as inhibitors
Target sequence (P00352 whole entry, looked up): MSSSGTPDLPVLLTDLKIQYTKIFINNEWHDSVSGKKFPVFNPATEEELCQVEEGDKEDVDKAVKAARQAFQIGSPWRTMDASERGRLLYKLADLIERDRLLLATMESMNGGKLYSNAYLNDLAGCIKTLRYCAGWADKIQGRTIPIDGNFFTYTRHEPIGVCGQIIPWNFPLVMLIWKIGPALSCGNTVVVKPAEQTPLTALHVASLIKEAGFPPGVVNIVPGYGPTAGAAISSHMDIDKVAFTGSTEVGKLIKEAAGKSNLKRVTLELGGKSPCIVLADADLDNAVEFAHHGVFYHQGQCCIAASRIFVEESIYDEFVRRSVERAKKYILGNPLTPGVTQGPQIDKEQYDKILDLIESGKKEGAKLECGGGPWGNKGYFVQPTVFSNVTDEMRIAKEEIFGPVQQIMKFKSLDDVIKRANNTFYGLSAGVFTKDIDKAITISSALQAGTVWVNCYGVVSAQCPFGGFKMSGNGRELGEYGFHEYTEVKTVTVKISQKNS
Large screens that a line does not name were inactive. Hits are enriched below; roughly 10% of the tested compounds scored in any of these assays. Unless noted, the call rests on the fitted dose curve; in most records, active means well fitted inhibition curve with a large enough effect (not every such curve was filed as active); inconclusive means small, poorly fitted or top-dose-only effect, or another doubt; inactive means no such curve, though single readings can be large or run the other way.

O=C(CCc1ccccc1)NCC1OCCc2ccccc21 (configuration not stated)	none (no result: PNC assembly inh, 12-hLO inh, HPGD block)
O=C(CN1CCOCC1)Nc1nc2ccc(Br)cc2s1	PNC assembly inh inconclusive, ALDH1A1 block 13µM
O=C(O)c1cnc(-c2ccccc2)nc1Sc1ccccc1	HPGD block 14µM
COc1ccc(COC(=O)N/N=C2/C[C@@H](O)[C@@H](O)[C@@H]3[C@@H]4C(=O)N(C5CCCCC5)C(=O)[C@H]4CC[C@H]23)cc1	none (no result: PNC assembly inh, LMNA splice mod, 12-hLO inh, HPGD block)
Cc1ccc2c(c1)N(C(=O)N1CCC(C(=O)NCCc3ccccc3)CC1)CC(C)O2 (configuration not stated)	none (no result: PNC assembly inh, 12-hLO inh, HPGD block, ALDH1A1 block)
COc1cc2c(cc1OC)CN(CCC(=O)c1ccc(Br)cc1)CC2	ALDH1A1 block 0.199µM (no result: PNC assembly inh, 12-hLO inh, HPGD block)
C=CCN1C(=O)/C(=c2\sc3nc(=O)c(Cc4ccccc4Cl)nn3c2=O)c2ccccc21	LMNA splice mod inconclusive, ALDH1A1 block 3.5µM (no result: PNC assembly inh, 12-hLO inh, HPGD block)
CC(C)CNS(=O)(=O)c1ccc2c(c1)OCCO2	HPGD block 31.6µM
COc1ccc(-c2nc3cnc(N4CCNCC4)nc3n(-c3ccccc3)c2=O)cc1	HPGD block inconclusive, ALDH1A1 block inconclusive (no result: PNC assembly inh, LMNA splice mod)
CN(C)C(=O)c1ccc(-c2nc(Nc3ccccc3)c3ccccc3n2)cc1	LMNA splice mod inconclusive (no result: PNC assembly inh, 12-hLO inh, HPGD block)
CCOc1cc(S(=O)(=O)N2CCC(c3nc4ccccc4s3)CC2)c(OCC)cc1S(=O)(=O)N1CCCCC1	none
O=C(C1CC1)N1CCc2cc(Br)cc(S(=O)(=O)NCc3ccccn3)c21	ALDH1A1 block inconclusive
Cc1onc(-c2ccccc2)c1CNS(=O)(=O)c1ccccc1[N+](=O)[O-]	ALDH1A1 block 13µM (no result: PNC assembly inh, LMNA splice mod, 12-hLO inh, HPGD block)
O=C(c1ccc(N2CCOCC2)cc1)c1cccs1	PNC assembly inh inconclusive, HPGD block 13µM, ALDH1A1 block inconclusive
O=C(NCCOCCOCCNC(=O)c1ccccc1)c1ccccc1	LMNA splice mod inconclusive (no result: PNC assembly inh, 12-hLO inh, HPGD block)
CCN(CC)c1ccc(C=NCCc2ccc(S(N)(=O)=O)cc2)cc1	ALDH1A1 block 0.126µM (no result: PNC assembly inh, LMNA splice mod, 12-hLO inh, HPGD block)
COc1ccccc1OCCSc1nc(N)cc(N)n1	PNC assembly inh -100
CN(C)C(=O)c1ccc(NC(=O)c2cncc(Br)c2)cc1	PNC assembly inh -100
COc1ccc(N(C(=O)c2ccccc2C)S(=O)(=O)c2cccs2)cc1	PNC assembly inh -96.7, ALDH1A1 block 11.2µM
C=C(C)CN=c1scc(C)n1/N=C/c1ccco1	none
CC(C)NC(=O)C1CCN(C(=O)c2cc3sccc3n2Cc2ccc(F)cc2)CC1	ALDH1A1 block 13µM
O=C(CCSc1ccccn1)c1ccccc1	ALDH1A1 block 0.25µM (no result: PNC assembly inh, LMNA splice mod, 12-hLO inh, HPGD block)
O=C(CSc1nc(-c2ccccc2)ns1)N1CCOCC1	ALDH1A1 block 12.6µM (no result: PNC assembly inh, 12-hLO inh, HPGD block)
COc1ccc(S(=O)(=O)N(C(=O)c2ccncc2)c2ccc(OC(=O)c3ccncc3)cc2)cc1	none (no result: PNC assembly inh, 12-hLO inh, HPGD block)
Cc1ccc(C)c(N2C(=O)N(C)c3ccccc3S2(=O)=O)c1	none (no result: PNC assembly inh, 12-hLO inh, HPGD block, ALDH1A1 block)
CC1CCCN(C(=O)CCc2ccccc2)C1 (configuration not stated)	PNC assembly inh -97, HPGD block 4.5µM
O=C(c1ccco1)N1CCN(C(=O)C(Cc2ccccc2)NS(=O)(=O)c2cccs2)CC1 (configuration not stated)	ALDH1A1 block 14µM
CC(Cl)C(=O)Nc1ncc(C(F)(F)F)cc1Cl (configuration not stated)	ALDH1A1 block 7.08µM
COc1ccc(-c2nc3sc(CCNC(=O)c4ccc(C(C)(C)C)cc4)c(C)n3n2)cc1	none (no result: PNC assembly inh, 12-hLO inh, HPGD block, ALDH1A1 block)
CCOCCCNS(=O)(=O)c1cc(Br)cc2c1N(C(=O)C1CC1)CC2	ALDH1A1 block 10µM
O=C(O)c1[nH]c(=O)[nH]c(=O)c1CN1CCCCC1	none (no result: PNC assembly inh, LMNA splice mod)
C/C(=N\NC(=O)C(c1ccccc1)c1ccccc1)c1ccccn1	PNC assembly inh -80.6, LMNA splice mod inconclusive
N#C/C(=C/c1ccc(-c2ccccc2[N+](=O)[O-])o1)C(N)=O	none (no result: PNC assembly inh, LMNA splice mod, 12-hLO inh, HPGD block)
O=C(NC(=S)Nc1nc(-c2cccc([N+](=O)[O-])c2)cs1)c1cc(Cl)ccc1Cl	ALDH1A1 block 28µM (no result: PNC assembly inh, LMNA splice mod, 12-hLO inh, HPGD block)
COc1ccccc1CNC(=O)C1CCCN(c2nc3ccccc3n3cccc23)C1 (configuration not stated)	none (no result: PNC assembly inh, 12-hLO inh, HPGD block, ALDH1A1 block)
